Source: PubChem BioAssay (NCATS)
Activity calls are given as the source filed them. The call rests on the fitted dose curve; in most records, active means well fitted curve in the direction sought with a large enough effect; inconclusive means small, poorly fitted or top-dose-only effect, or effect the other way, or another doubt; inactive means no such curve, though single readings can be large or run the other way.

test: qHTS for Inhibitors of Cell Surface uPA Generation: Validation Assay (AID 493164); details: mouse cells, plasminogen activation; series mostly up to 38.3 µM;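 further: RAW 264.7 macrophage cells exposed to compound for 18 h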
Source text: NIH Chemical Genomics Center [NCGC]
NIH Molecular Libraries Probe Centers Network [MLPCN]
Assay Submitter (PI): Thomas Bugge
The overall objective of this project is to perform a quantitative high throughput screen (qHTS) to identify novel compounds that inhibit the generation of cell surface urokinase activity. The urokinase plasminogen activator (uPA) is one of the two primary endogenous systems that mediate plasminogen activation into plasmin. Members of this system, including uPA and its receptor (uPAR), are overexpressed in several malignant tumors. This system plays a major role in adhesion, migration, invasion and metastasis of cancer cells. Small molecule inhibitors of the uPA system will serve as probes to understand the molecular mechanisms of the uPA cascade and better understanding the microenvironmental circumstances that facilitate the activation of plasminogen by uPA, and finally may provide novel candidate agents for anticancer drug therapy.
[…] […] Upon inhibition of the uPA activation cascade, the subsequent cell surface uPA activity-dependent translocation of LF into the cytoplasm is inhibited. ATP-Lite is used to measure intracellular ATP concentrations, which remain increased if LF entry into the cytoplasm is inhibited. This validation assay was performed using a small set of validation compounds.
uPA assay protocol summary:
RAW 264.7 cells were maintained in DMEM medium (Invitrogen, Carlsbad, CA) at 37C under a humidified atmosphere containing 5% CO2 and 95% air. The medium contained 10% FBS, 1 mM sodium pyruvate and 50 U/ml penicillin/streptamycin (Invitrogen, Carlsbad, CA). All compounds were screened as 7-point titration from 2.45 nM to 38.3 uM final concentration. The assay was performed in 1536-well format plate as follows:
1.Dispensing RAW 264.7 cells into 1536-well, white walled tissue culture plates at a density of 4000 cells/well (4 uL).
2.Incubation at 37 C in a 5% CO2 incubator overnight.
3.Serially diluting compounds (1:5 serial dilution; 0.0024 uM to […] final concentration) in 23 nl DMSO.
5.Incubating the compound and reagent-treated plates for 18 hours at 37 C in a 5% CO2 incubator.
6.Adding ATP-Lite (3 ul).
7.Reading plates by ViewLux with an exposure length of 5 seconds.

| Compound | outcome |
| --- | --- |
| CC(C)OC(=O)C(C)(C)Oc1ccc(C(=O)c2ccc(Cl)cc2)cc1 | inactive |
| C[N+](C)(C)CC(=O)O | inactive |
| CC(=O)c1ccc(S(=O)(=O)NC(=O)NC2CCCCC2)cc1 | inactive |
| CC/C(=C(\c1ccccc1)c1ccc(OCCN(C)C)cc1)c1ccccc1 | inactive |
| CCCCCN(C)CCC(O)(P(=O)(O)O)P(=O)(O)O | inactive |
| C[N+](C)(C)CCCCCC[N+](C)(C)C | inactive |
| O=C1NC(=O)C(c2ccccc2)(c2ccccc2)N1 | inactive |
| CC1=C(/C=C/C(C)=C/C=C/C(C)=C/C(=O)Nc2ccc(O)cc2)C(C)(C)CCC1 | inactive |
| CC(=O)N[C@@H](CS)C(=O)O | inactive |
| Clc1ccc(C(c2ccc(Cl)cc2)n2cc[n+](CC(OCc3ccc(Cl)cc3Cl)c3ccc(Cl)cc3Cl)c2)cc1 (stereo unspecified) | inactive |
| CC(C)(C)c1ccc(C(O)CCCN2CCC(C(O)(c3ccccc3)c3ccccc3)CC2)cc1 (stereo unspecified) | inactive |
| CCN1CCC[C@H]1CNC(=O)c1cc(S(N)(=O)=O)ccc1OC | inactive |
| CCn1cc(C(=O)O)c(=O)c2ccc(C)nc21 | inactive |
| CCN(CC)C(=O)c1ccc(O)c(OC)c1 | inactive |
| COC(=O)[C@@H]1[C@H]2C[C@H]3c4[nH]c5ccccc5c4CCN3C[C@@H]2CC[C@@H]1O | inactive |
| CN(C)CCC(c1ccccc1)c1ccccn1 (stereo unspecified) | inactive |
| CCCNC(=O)NS(=O)(=O)c1ccc(Cl)cc1 | inactive |
| CC(=O)CCCCn1c(=O)c2c(ncn2C)n(C)c1=O | inactive |

| Compound | outcome |
| --- | --- |
| CC(C)NCC(O)COc1cccc2[nH]ccc12 (stereo unspecified) | inactive |
| CCCCC1C(=O)N(c2ccccc2)N(c2ccccc2)C1=O | inactive |
| O=c1c(-c2ccc(O)cc2)coc2cc(O)ccc12 | inactive |
| O=C1NCC2(CCN(CCc3ccccc3)CC2)O1 | inactive |
| NCCS | inactive |
| COc1cccc(-c2cc(=O)c3ccccc3o2)c1N | inactive |
| O=C(O)CCc1nc(-c2ccccc2)c(-c2ccccc2)o1 | inactive |
| O=C(NCCN1CCOCC1)c1ccc(Cl)cc1 | inactive |
| O=c1cc(-c2ccc(O)cc2)oc2cc(O)cc(O)c12 | inactive |
| COc1ccccc1N1CCN(CCCNc2cc(=O)n(C)c(=O)n2C)CC1 | inactive |
| CC1(C)CCC2=C(O1)c1ccccc1C(=O)C2=O | inactive |
| COc1ccc(Cc2nccc3cc(OC)c(OC)cc23)cc1OC | inactive |
| CCN(CC)CCOC(=O)c1ccc(N)cc1 | inactive |
| Cc1cccc(C)c1OCC(C)N (stereo unspecified) | inactive |
| NC(N)=Nc1nc(CSCC/C(N)=N/S(N)(=O)=O)cs1 | inactive |
| Clc1ccc(Cn2c(CN3CCCC3)nc3ccccc32)cc1 | inactive |
| CC(=O)O[C@]1(C(C)=O)CC[C@H]2[C@@H]3C=C(Cl)C4=CC(=O)[C@@H]5C[C@@H]5[C@]4(C)[C@H]3CC[C@@]21C | inactive |
| CCN(CC)CCNC(=O)c1ccc(N)cc1 | inactive |
